Bioassay records: PubChem, National Center for Advancing Translational Sciences (NCATS)
HCV inhibitor: inhibitors of hepatitis C virus infection | Huh7.5.1 HCVcc-Cre infection, luciferase reporter, 44 h | Potency, µM (series often up to 41.8 µM), without a hit: top-dose activity change, negative = inhibition, most hits filed as inhibitors | actives 3.4% (n = 340,000) | AID 651820; active = well fitted inhibition curve with a large enough effect; inconclusive = small, poorly fitted or top-dose-only effect, or another doubt; inactive = no such curve, though single readings can be large or run the other way; note: potency is the fitted concentration of half-maximal effect
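Infectious HCVcc-Cre (~0.5 moi) was added to cells just after compound, with cells seeded 4 h earlier at 1,000 per well. Luciferase activity after 44 h culture reported infection; substrate was incubated 15 min at room temperature before reading.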
LASV entry inh: Lassa virus entry inhibition | actives 1.2% (n = 300,000) | Potency, µM (titrated, usually from 37.9 µM), inactives show top-dose activity change, negative = inhibition, most hits filed as inhibitors | Lassa virus pseudotype entry inhibition, cell reporter; calls by dose curve; tested in HEK293 cells; note: potency is the fitted concentration of half-maximal effect; nearly all actives have a fitted effect of over 50% in size
Vaccinia mCherry: vaccinia inhibition (mCherry reporter); Vaccinia virus mCherry reporter infection, fluorescence; Potency, µM (series often up to 36.5 µM), without a hit: top-dose activity change, negative = inhibition, hits mostly inhibitors; actives 0.63% (n = 310,000); AID 720579; calls by dose curve; tested in A549 cells; note: potency is the fitted concentration of half-maximal effect; nearly all actives have a fitted effect of over 35% in size
Vaccinia Venus: vaccinia inhibition (Venus reporter). actives 0.46% (n = 330,000). Vaccinia virus Venus reporter expression, fluorescence. Potency, µM (top dose mostly 36.5 µM), inactives show at the highest dose activity change, negative = inhibition, most hits filed as inhibitors; calls by dose curve; tested in A549 cells; note: potency is the fitted concentration of half-maximal effect; nearly all actives have a fitted effect of over 30% in size
HCMV inh: inhibitors of human cytomegalovirus | activity change, negative = inhibition, % at 57.5 µM | actives 4.5% (n = 410,000) | HFF cells, HCMV-luciferase reporter, 72 h; stronger effect = lower value | AID 1259415; in the data active = activity change below about -60%; inconclusive = no clear call, values can overlap the other calls; inactive = above about -39%
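Screen run at 2 compound doses on HFFs infected with reporter HCMV, MOI 1 PFU/cell. Luciferase activity from cell lysates at 72 h post infection gave inhibition relative to buffer-only and Salinomycin wells.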
Marburg entry inh: inhibitors of Marburg virus binding or cell entry. Marburg virus pseudotyped entry inhibition, cell reporter. Potency, µM (top dose mostly 37.8 µM), inactives show top-dose activity change, negative = inhibition, most hits filed as inhibitors. actives 1.8% (n = 300,000); calls by dose curve; tested in HEK293 cells; note: potency is the fitted concentration of half-maximal effect
Active calls of the source: *; i = inactive; ? = inconclusive; . = no result given; [ ] = remark or other dose. This is a sample that favours compounds with a hit; in the whole collection about 7.8% have one here. % is set by controls: 0 for no effect and ±100 for the full control effect.

SMILES	HCV inhibitor	LASV entry inh	Vaccinia mCherry	Vaccinia Venus	HCMV inh	Marburg entry inh
CC1CCc2c(cc(-c3ccccc3)n2-c2ccc(C(=O)NC(C)C)cc2)C1 (stereo not drawn)	.	?	-17.3%	-16.1%	-99.2*	.
Cc1ccc(S(=O)(=O)Nc2ccc(-c3csc(-c4ccccc4)n3)cc2)cc1	10µM*	?	?	-29.9%	-35.2	-22.5%
CCOc1ccccc1-c1nc(-c2cc3ccccc3nc2OC)no1	11.2µM*	-19.9%	.	-22.5%	60.6	?
O=C(C[N+]12CN3CN(CN(C3)C1)C2)c1ccc(Br)cc1	.	.	-17.0%	-12.0%	.	.
Cc1cc(C)c2c(NC(=O)CCl)nn(C)c2n1	?	?	4.47µM*	?	-110.2*	?
CC(=O)Oc1ccc2c(=O)oc(-c3ccccc3)nc2c1	3.5%	-0.3%[46.1 µM]	i	-3.8%	26.5	23.1%[46.1 µM]
CC(=O)Nc1ccc(NC(=O)CCn2c(=S)oc3ccccc32)cc1	5.8%	.	.	.	-18.4	.
Cc1ccc(C(=O)c2cn(Cc3ccccc3)c3nc(C)ccc3c2=O)cc1	.	23.0%[46.1 µM]	-3.5%	-5.3%	-72.9*	?
OC1CC2CCC(C1)N2CCCN1c2ccccc2Sc2ccc(Cl)cc21 (stereo not drawn)	?	-13.5%[46.1 µM]	?	11.2µM*	-64.9*	?
COC(=O)C1=C(C)N(Cc2cccc(C(F)(F)F)c2)C(=NCc2ccc3c(c2)OCO3)NC1c1ccc(F)cc1 (stereo not drawn)	.	.	.	.	-85.3*	.
CCCCn1c(/N=C/c2cc(OC)ccc2O)nc2ccccc21	-4.5%	0.3%	?	3.55µM*	5.5	-19.5%
CC1CCc2nc3ncn(Cc4ccccc4F)c(=O)c3cc2C1 (stereo not drawn)	.	?	-7.1%	-9.2%	38.3	.
CCN(CC)CCN(C(=O)c1ccc2ccccc2c1)c1nc2ccc(OC)cc2s1	?	.	.	.	-6.2	.
CCC1CCC2(CC1)NNC(=S)NN2	0.2%	-14.5%	-10.4%	-17.0%	-62.1*	-26.2%
Cc1c(C(=O)N(C)C)sc2c1c(=O)n(-c1ccc(Cl)c(Cl)c1)c(=O)n2CC(=O)N1CCCCC1C (stereo not drawn)	.	?	-9.7%	-6.3%	94.9	.
CCCS(=O)(=O)NC(=O)C1(C)CCN(C(=O)c2ccccc2F)C1 (stereo not drawn)	.	.	35.9%	-5.4%	3.7	.
Cc1nc(N)nc(Cl)c1Cc1ccc(Cl)cc1	15.1%	-9.5%[46.1 µM]	-28.3%	-7.3%	-61.2*	?
O=C(/C=C/c1ccccc1Cl)Nc1ccc2c(c1)C(=O)NC2=O	?	.	i	-19.5%	8.3	.
Cc1ccc(C)c(CN2C[C@H](Sc3ccccn3)C[C@H]2C(=O)Nc2ccc3sc(C)nc3c2)c1	.	.	i	0.5%	.	.
CCC1Oc2ccccc2N(CC(=O)N2CC(C)CC(C)C2)C1=O (stereo not drawn)	.	.	-24.6%	-5.5%	-29.8	.
Cc1ccccc1Cn1c2ccccc2c2cnn(CC(=O)NC(C)CCc3ccccc3)c(=O)c21 (stereo not drawn)	.	?	-10.0%	-13.3%	-75.2*	6.2%[46.1 µM]
Cc1cc(-c2ccc(S(=O)(=O)Nc3ccccc3C)cc2)on1	.	-11.8%[46.1 µM]	?	?	5.4	.
COc1cc(C(=O)Nc2nc(C)c(Cc3ccc4c(c3)OCO4)s2)cc(OC)c1OC	10µM*	?	.	.	-1.9	-42.4%
COc1ccc(/C=C/CN2CCC(CO)(Cc3ccccc3Cl)CC2)cc1	?	-11.7%	-11.9%	-16.0%	-69.6*	?
COc1ccc(CN(C)C(=O)C2CCN(C(=O)Nc3ccccc3)CC2)cc1OC	-8.6%	.	.	.	13.1	.
SMILES	HCV inhibitor	LASV entry inh	Vaccinia mCherry	Vaccinia Venus	HCMV inh	Marburg entry inh
CC(=O)Nc1ccc(-c2csc(NC(=O)CN3C(=O)NC4(CCCC4)C3=O)n2)cc1	?	0.6%	-11.5%	-6.9%	2.5	2.1%
Cc1noc(-c2ccc(C(F)(F)F)cc2)c1NC(=O)Nc1ccc(Cl)cc1	?	.	.	.	-87.7*	.
COc1ccc(NC(=O)c2nn(C)cc2[N+](=O)[O-])cc1	0.0%	.	.	.	-28.8	.
Oc1ccc(CN2CCCc3ccccc32)c2cccnc12	10µM*	4.47µM*	?	?	.	?
O=C(CCCc1nc2ccccc2s1)Nc1nccs1	-7.0%	-2.2%	-18.8%	-11.1%	154.2	?
COc1ccc(CSc2ccc(-c3nc4ccccn4c3NCc3ccccc3)cc2OC)cc1	?	.	-26.0%	-19.1%	-64.8*	.
